# B1: unnamed (peptide)
# chain: NAGIRPKFILALNDE
# Target: AgAbp1
# Experiment: SPOT peptide array binding signal intensity (averaged, normalized) (arbitrary units (background-subtracted, floor 0; scale differs between SH3 domains)); higher = stronger binding of the SH3 domain to the peptide
# In short: (§1)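 Four yeast species supplied the SH3 domains, which were expressed as GST fusions in E. coli BL21(DE3) and purified on glutathione Sepharose. Incubation with cellulose membranes carrying synthetic 15-mer peptides, cysteines exchanged for serines, ran overnight at 4°C at 10 μg/ml in TBS-based blocking buffer. Binding signal is reported as normalized, background-subtracted spot intensity averaged over replicates, in arbitrary units not shared between domains.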
row,Binder,SPOT peptide array binding signal intensity
1,B1,≤ 0

# Target: AgBbc1
# Experiment: as above
# In short: as §1
row,Binder,SPOT peptide array binding signal intensity
1,B1,2.75

# Target: AgBem1-D1
# Experiment: as above
# In short: as §1
row,Binder,SPOT peptide array binding signal intensity
1,B1,11.5

# Target: AgBzz1-D1
# Experiment: as above
# In short: as §1
row,Binder,SPOT peptide array binding signal intensity
1,B1,44

# Target: AgBzz1-D2
# Experiment: as above
# In short: as §1
row,Binder,SPOT peptide array binding signal intensity
1,B1,77

# Target: AgCyk3
# Experiment: as above
# In short: as §1
row,Binder,SPOT peptide array binding signal intensity
1,B1,7

# Target: AgFus1
# Experiment: as above
# In short: as §1
row,Binder,SPOT peptide array binding signal intensity
1,B1,68

# Target: AgHof1
# Experiment: as above
# In short: as §1
row,Binder,SPOT peptide array binding signal intensity
1,B1,13.8

# Target: AgHse1
# Experiment: as above
# In short: as §1
row,Binder,SPOT peptide array binding signal intensity
1,B1,616

# Target: AgLsb1
# Experiment: as above
# In short: as §1
row,Binder,SPOT peptide array binding signal intensity
1,B1,2

# Target: AgLsb4
# Experiment: as above
# In short: as §1
row,Binder,SPOT peptide array binding signal intensity
1,B1,25

# Target: AgMyo5
# Experiment: as above
# In short: as §1
row,Binder,SPOT peptide array binding signal intensity
1,B1,1

# Target: AgNbp2
# Experiment: as above
# In short: as §1
row,Binder,SPOT peptide array binding signal intensity
1,B1,0.5

# Target: AgRvs167
# Experiment: as above
# In short: as §1
row,Binder,SPOT peptide array binding signal intensity
1,B1,2.33

# Target: AgSho1
# Experiment: as above
# In short: as §1
row,Binder,SPOT peptide array binding signal intensity
1,B1,9.5

# Target: AgSla1-D1-D2
# Experiment: as above
# In short: as §1
row,Binder,SPOT peptide array binding signal intensity
1,B1,3

# Target: AgSla1-D3
# Experiment: as above
# In short: as §1
row,Binder,SPOT peptide array binding signal intensity
1,B1,4

# Target: CaAbp1-D1
# Experiment: as above
# In short: as §1
row,Binder,SPOT peptide array binding signal intensity
1,B1,≤ 0

# Target: CaAbp1-D2
# Experiment: as above
# In short: as §1
row,Binder,SPOT peptide array binding signal intensity
1,B1,≤ 0

# Target: CaBbc1
# Experiment: as above
# In short: as §1
row,Binder,SPOT peptide array binding signal intensity
1,B1,1.5

# Target: CaBem1-D1
# Experiment: as above
# In short: as §1
row,Binder,SPOT peptide array binding signal intensity
1,B1,1

# Target: CaBzz1-D1
# Experiment: as above
# In short: as §1
row,Binder,SPOT peptide array binding signal intensity
1,B1,72

# Target: CaBzz1-D2
# Experiment: as above
# In short: as §1
row,Binder,SPOT peptide array binding signal intensity
1,B1,26.2

# Target: CaCyk3
# Experiment: as above
# In short: as §1
row,Binder,SPOT peptide array binding signal intensity
1,B1,2

# Target: CaFus1
# Experiment: as above
# In short: as §1
row,Binder,SPOT peptide array binding signal intensity
1,B1,1120

# Target: CaHof1
# Experiment: as above
# In short: as §1
row,Binder,SPOT peptide array binding signal intensity
1,B1,1

# Target: CaHse1
# Experiment: as above
# In short: as §1
row,Binder,SPOT peptide array binding signal intensity
1,B1,6.5

# Target: CaLsb1
# Experiment: as above
# In short: as §1
row,Binder,SPOT peptide array binding signal intensity
1,B1,1

# Target: CaLsb4
# Experiment: as above
# In short: as §1
row,Binder,SPOT peptide array binding signal intensity
1,B1,≤ 0

# Target: CaMyo5
# Experiment: as above
# In short: as §1
row,Binder,SPOT peptide array binding signal intensity
1,B1,27.2

# Target: CaNbp2
# Experiment: as above
# In short: as §1
row,Binder,SPOT peptide array binding signal intensity
1,B1,122

# Target: CaRvs167
# Experiment: as above
# In short: as §1
row,Binder,SPOT peptide array binding signal intensity
1,B1,1.17

# Target: CaRvs167-3
# Experiment: as above
# In short: as §1
row,Binder,SPOT peptide array binding signal intensity
1,B1,17

# Target: CaSho1
# Experiment: as above
# In short: as §1
row,Binder,SPOT peptide array binding signal intensity
1,B1,222

# Target: CaSla1-D1-D2
# Experiment: as above
# In short: as §1
row,Binder,SPOT peptide array binding signal intensity
1,B1,≤ 0

# Target: CaSla1-D3
# Experiment: as above
# In short: as §1
row,Binder,SPOT peptide array binding signal intensity
1,B1,10.8

# Target: ScAbp1
# Experiment: as above
# In short: as §1
row,Binder,SPOT peptide array binding signal intensity
1,B1,≤ 0

# Target: ScBbc1
# Experiment: as above
# In short: as §1
row,Binder,SPOT peptide array binding signal intensity
1,B1,≤ 0

# Target: ScBem1-D1
# Experiment: as above
# In short: as §1
row,Binder,SPOT peptide array binding signal intensity
1,B1,1

# Target: ScBzz1-D1
# Experiment: as above
# In short: as §1
row,Binder,SPOT peptide array binding signal intensity
1,B1,43

# Target: ScBzz1-D2
# Experiment: as above
# In short: as §1
row,Binder,SPOT peptide array binding signal intensity
1,B1,19

# Target: ScCyk3
# Experiment: as above
# In short: as §1
row,Binder,SPOT peptide array binding signal intensity
1,B1,54.5

# Target: ScFus1
# Experiment: as above
# In short: as §1
row,Binder,SPOT peptide array binding signal intensity
1,B1,159

# Target: ScHof1
# Experiment: as above
# In short: as §1
row,Binder,SPOT peptide array binding signal intensity
1,B1,≤ 0

# Target: ScHse1
# Experiment: as above
# In short: as §1
row,Binder,SPOT peptide array binding signal intensity
1,B1,628

# Target: ScLsb1
# Experiment: as above
# In short: as §1
row,Binder,SPOT peptide array binding signal intensity
1,B1,1.5

# Target: ScLsb2
# Experiment: as above
# In short: as §1
row,Binder,SPOT peptide array binding signal intensity
1,B1,≤ 0

# Target: ScLsb3
# Experiment: as above
# In short: as §1
row,Binder,SPOT peptide array binding signal intensity
1,B1,≤ 0

# Target: ScLsb4
# Experiment: as above
# In short: as §1
row,Binder,SPOT peptide array binding signal intensity
1,B1,≤ 0

# Target: ScMyo3
# Experiment: as above
# In short: as §1
row,Binder,SPOT peptide array binding signal intensity
1,B1,2.5

# Target: ScMyo5
# Experiment: as above
# In short: as §1
row,Binder,SPOT peptide array binding signal intensity
1,B1,≤ 0

# Target: ScNbp2
# Experiment: as above
# In short: as §1
row,Binder,SPOT peptide array binding signal intensity
1,B1,23.5

# Target: ScPex13
# Experiment: as above
# In short: as §1
row,Binder,SPOT peptide array binding signal intensity
1,B1,≤ 0

# Target: ScRvs167
# Experiment: as above
# In short: as §1
row,Binder,SPOT peptide array binding signal intensity
1,B1,≤ 0

# Target: ScSho1
# Experiment: as above
# In short: as §1
row,Binder,SPOT peptide array binding signal intensity
1,B1,158

# Target: ScSla1-D1-D2
# Experiment: as above
# In short: as §1
row,Binder,SPOT peptide array binding signal intensity
1,B1,≤ 0

# Target: ScSla1-D3
# Experiment: as above
# In short: as §1
row,Binder,SPOT peptide array binding signal intensity
1,B1,6.5

# Target: SpAbp1-D1
# Experiment: as above
# In short: as §1
row,Binder,SPOT peptide array binding signal intensity
1,B1,≤ 0

# Target: SpBbc1
# Experiment: as above
# In short: as §1
row,Binder,SPOT peptide array binding signal intensity
1,B1,4

# Target: SpBzz1-D1
# Experiment: as above
# In short: as §1
row,Binder,SPOT peptide array binding signal intensity
1,B1,201

# Target: SpBzz1-D2
# Experiment: as above
# In short: as §1
row,Binder,SPOT peptide array binding signal intensity
1,B1,≤ 0

# Target: SpCyk3
# Experiment: as above
# In short: as §1
row,Binder,SPOT peptide array binding signal intensity
1,B1,2

# Target: SpHof1
# Experiment: as above
# In short: as §1
row,Binder,SPOT peptide array binding signal intensity
1,B1,28.8

# Target: SpHof1-2
# Experiment: as above
# In short: as §1
row,Binder,SPOT peptide array binding signal intensity
1,B1,19

# Target: SpHof1-3
# Experiment: as above
# In short: as §1
row,Binder,SPOT peptide array binding signal intensity
1,B1,214

# Target: SpHse1
# Experiment: as above
# In short: as §1
row,Binder,SPOT peptide array binding signal intensity
1,B1,481

# Target: SpLsb1
# Experiment: as above
# In short: as §1
row,Binder,SPOT peptide array binding signal intensity
1,B1,≤ 0

# Target: SpLsb4
# Experiment: as above
# In short: as §1
row,Binder,SPOT peptide array binding signal intensity
1,B1,≤ 0

# Target: SpMyo1
# Experiment: as above
# In short: as §1
row,Binder,SPOT peptide array binding signal intensity
1,B1,≤ 0

# Target: SpNbp2
# Experiment: as above
# In short: as §1
row,Binder,SPOT peptide array binding signal intensity
1,B1,16.5

# Target: SpPex13
# Experiment: as above
# In short: as §1
row,Binder,SPOT peptide array binding signal intensity
1,B1,4

# Target: SpRvs167
# Experiment: as above
# In short: as §1
row,Binder,SPOT peptide array binding signal intensity
1,B1,3.5

# Target: SpSla1-D1-D2
# Experiment: as above
# In short: as §1
row,Binder,SPOT peptide array binding signal intensity
1,B1,4

# Target: SpSla1-D3
# Experiment: as above
# In short: as §1
row,Binder,SPOT peptide array binding signal intensity
1,B1,≤ 0

# From the supplement of paper PMC4466140
